Sm TGR inh = blocks Schistosoma mansoni thioredoxin glutathione reductase. Q962Y6. AID 485364. purified TGR, DTNB reduction, TNB absorbance 405 nm. Potency, µM (highest dose often 114 µM), inactives show at the highest dose activity change, negative = inhibition, usual class: inhibitors. actives 3% (n = 360,000); also: potency is read from the fitted curve at half-maximal effect; % is scaled to controls: 0 for no effect and ±100 for the full control effect; nearly all actives have a fitted effect of over 60% in size
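First, TGR (20 nM dispensed) and NADPH were mixed with compound. Second, a 15 min room-temperature incubation followed. Third, further NADPH and then DTNB were added to start the reaction. Finally, TNB absorbance was monitored kinetically.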
NS1 function inh = inhibitors of influenza NS1 protein function | Potency, µM (highest dose often 46.1 µM), for the others: at the highest dose activity, positive = more growth | actives 0.4% (n = 270,000) | AID 2326; calls by dose curve; also: potency is read from the fitted curve at half-maximal effect; actives are rising curves; nearly all actives have a fitted effect of over 50% in size
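OD600 was taken as the measure of yeast growth restored by compound in an NS1-expressing S. cerevisiae strain. Cells had been washed out of glucose medium and diluted 1:100 into galactose -URA medium, pH 6.0.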
CHX counter = counter-screen for Shiga toxin inhibitors: cycloheximide protein synthesis inhibition | AID 2314 | max response, % | actives 12% (n = 300,000) | cell reporter, cycloheximide protein synthesis inhibition counterscreen; in the data active = max response mostly above about 13%, no sharp cut-off; inactive = mostly below about 14%; also: read at 38.3 µM for the half of the compounds with a filed dose; 0% is about no effect
Pf growth 96h = inhibits malaria parasite growth, 96 h. Potency, µM (doses to about 28.7 µM), inactives show top-dose activity change, negative = inhibition, hits mostly inhibitors. actives 6.9% (n = 320,000). P. falciparum luciferase reporter growth, 96 h; also: potency is read from the fitted curve at half-maximal effect; % is scaled to controls: 0 for no effect and ±100 for the full control effect
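Plates of compound plus infected erythrocytes (2% hematocrit, 0.05% parasitemia final) incubate 96 hours, 37 C, 5% CO2. Detection reagent added; reduced luminescence from the parasites' luciferase reporter flags inhibition.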
Shiga toxin inh = blocks Shiga toxin action in Vero cells; Vero cells, Shiga toxin protein synthesis inhibition reporter; inhibition, % at 38.7 µM; actives 9.2% (n = 290,000); in the data active = inhibition mostly above about 28%, no sharp cut-off; inactive = mostly below about 43%; also: 0% is about no effect
Pf growth 48h = P. falciparum growth inhibition at 48 hours (one generation) | P. falciparum luciferase growth in erythrocytes, 48 h | Potency, µM (series often up to 28.7 µM), for the others: top-dose activity change, negative = inhibition, actives largely listed as inhibitors | actives 5.9% (n = 310,000); also: potency is read from the fitted curve at half-maximal effect; % is scaled to controls: 0 for no effect and ±100 for the full control effect
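Firefly luciferase activity from engineered P. falciparum reports growth; inhibitors lower the luminescent signal. Cultures contained 2% hematocrit erythrocytes at 0.1% final parasitemia.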
* marks the source's active call; other numbers are inactive results; u = inconclusive; x = no result shown; [ ] = remark or other dose. A selection: hits, their analogues and other compounds. The true share with any hit is near 21%. Unless noted, calls follow the shape of the dose curve; as a rule, active = well fitted curve in the direction sought with a large enough effect; inconclusive = small, poorly fitted or top-dose-only effect, or another doubt; inactive = no such curve, though single readings can be large; an effect the other way counts as inactive or inconclusive.

SMILES	Sm TGR inh	NS1 function inh	CHX counter	Pf growth 96h	Shiga toxin inh	Pf growth 48h
CCCCCCNc1nc(Cl)nc(NC(C)(C)CO)n1	16%	0%	11	9%	24	u
COc1cc(OC)c(OC)cc1CN1CCN(Cc2cccn2C)CC1	u	20%	-1	-11%	-6	-1%
CCOC(=O)c1[nH]c(C)c(CCC(=O)Nc2cccc(C(F)(F)F)c2)c1C	-8%	x	x	x	x	x
N#C/C(=C/c1ccc([N+](=O)[O-])cc1)C(=O)Nc1ccccc1O	-33%	-10%	62*	-20%	74*	-4%
CCc1cccc(-n2c(=O)c3cccnc3n2CC(=O)Nc2ccccc2C(=O)OC)c1	7%	x	x	x	x	x
CCOC(=O)N1CCN(C(=O)CN(C)S(=O)(=O)c2ccc(F)cc2)CC1	-12%	-2%	5	9%	7	34%
CCc1ccc(CNC(=O)CCCN2C(=O)CCn3nc(-c4cccn4C)cc32)cc1	2%	x	x	x	x	x
Nc1ccc(C(=O)N/N=C/c2c[nH]c3ccccc23)cc1	12%	-2%	29*	50%	51	13%
CCN(CC)C1=CC(=[N+]2CCCC2)CC(C)(C)C1	-29%	2%	-6	0.37µM*	-22	1.3µM*
O=C1N=c2ccccc2=C1c1c(O)[nH]c2c(C(F)(F)F)cccc12	9%	-26%	-2	u	x	-2%
O=C(N/N=C/c1cc(Br)c(O)c(Br)c1O)c1cccnc1	u	8%	1	-14%	2	10µM*
Cc1ccccc1NS(=O)(=O)c1ccc(NC(=O)c2nc3ncccn3n2)cc1	-3%	u	-3	u	2	x
O=C(NCc1nnc(SCC(=O)N2CCOCC2)o1)c1c(F)cccc1F	-23%	5%	-2	28%	-15	-6%
Cc1cc(N=Nc2c(O)c3ccccc3[nH]c2=O)ccc1N=Nc1ccc(C(=O)N(C)C)cc1	8%	-4%	28	2.1µM*	29	1.9µM*
O=C(Nc1ccncc1)C1CCN(S(=O)(=O)c2ccc(Cl)c(C(F)(F)F)c2)CC1	-4%	x	x	12µM*	x	u
Cc1ccc(CNC(=O)c2ccc3c(c2)nc2n3CCCC2)cc1	4%	x	x	x	x	x
COc1ccc(C(=O)NCCn2cc(SCC(N)=O)c3ccccc32)cc1	1%	0%	12	30%	11	12%
Cc1ccc(Nc2ncccc2C(N)=O)cc1[N+](=O)[O-]	4%	1%	39*	288%	50*	289%
COc1ccc(OCC(=O)N/N=C(\C)c2ccc(OC)cc2)cc1	-4%	x	20	-18%	-3	4%
COc1ccc(-n2c(SCCNCCO)nc3sc4c(c3c2=O)CCCC4)cc1	-16%	12%	-3	9.3µM*	-6	13µM*
C=CCN(CC=C)S(=O)(=O)c1ccc(C(=O)Nc2nnc(CSC)o2)cc1	16%	x	-1	u	-10	12µM*
CC(C)c1ccc(NCCC(=O)c2cccs2)cc1	3.2µM*	-28%	60*	22%	140*	46%
CCCC(C)c1nc(C(N)=O)c2[nH]c(=O)n(-c3ccc(OC)c(OC)c3)c2n1 (configuration not stated)	-4%	15%	-2	-18%	-4	-1%
Cc1ccc(C(=O)CSc2ncnc3ccccc23)o1	4%	x	26*	15%	110*	15%[5.75 µM]
CCOC(=O)NC1(C(F)(F)F)NC(=O)N(c2ccc(C)c(C)c2)C1=O (configuration not stated)	-2%	x	x	x	x	x
SMILES	Sm TGR inh	NS1 function inh	CHX counter	Pf growth 96h	Shiga toxin inh	Pf growth 48h
COc1ccc(C(=O)COC(=O)c2ccc(NC(C)=O)cc2)cc1[N+](=O)[O-]	2%	-12%	6	u	-3	7%
O=C(N/N=C/c1coc2ccccc2c1=O)c1cc(Br)ccc1O	-8%	4%	-2	-21%	-1	6%
O=C(COc1ccccc1)Nc1nc(-c2ccncc2)cs1	5%	11%	0	u	-7	u
COc1ccc(-n2c(SCC(=O)O)nc3sc4c(c3c2=O)CCCC4)cc1	0%	2%	-3	-4%	3	-4%
Cc1ccc(C)n1-c1ccc(C(=O)NC2CCN(Cc3ccccc3)CC2)cc1	-10%	2%	-2	12µM*	17	u
C=CCNc1nc(Cl)nc(Nc2ccc(OC)cc2)n1	3%	-7%	22*	49%	64*	u
CC(=O)NCc1ccc(-c2csc(-c3cccs3)n2)cc1	23%	-21%	21*	152%	86*	88%
CCC(C)(C)n1nnnc1C(c1cc2cc(C)ccc2[nH]c1=O)N1CCCC1 (configuration not stated)	20µM*	-5%	-1	15µM*	-10	0%
Cc1ccc(-c2noc(-c3ccc(N4CCC(C)CC4)c([N+](=O)[O-])c3)n2)cc1	-10%	x	x	x	x	x
COc1ccc2c(c1)c(/C=N/Nc1nc3ccccc3[nH]1)c(C)n2C	4%	0%	7	1.7µM*	36	1.5µM*
CC(=O)Nc1ccc(S(=O)(=O)N2CCC(NC(=O)C(Cc3ccc(C)cc3)NC(C)=O)CC2)cc1 (configuration not stated)	-9%	6%	-4	27%	-7	-7%
CCOc1cccc2sc(NC(=O)c3ccc(Br)s3)nc12	3%	1%	-2	7.4µM*	-3	x
COc1ccc(NC(=O)CC2C(=O)N(c3ccc(Cl)cc3)C(=S)N2NC(=O)c2cccc(F)c2)cc1 (configuration not stated)	2%	-9%	16*	55%	13	20%
CC1CCCCN1Cc1c(O)ccc2c(=O)c(-c3ccc(Cl)cc3)coc12 (configuration not stated)	7%	1%	30*	45%	49	10µM*
COC(=O)CCC(=O)OC1(C)C(=O)C2=CN(C(CO)CO)C(c3ccc(OC)cc3)=CC2=C(Br)C1=O (configuration not stated)	u	-2%	-3	u	-5	u
N/C(=N\OC(=O)c1ccc([N+](=O)[O-])cc1)c1cccnc1	-16%	-8%	14*	-18%	117*	81%
N#Cc1c(N)oc(-c2ccco2)c1-c1ccco1	35µM*	-13%	1	-2%	-4	11%
COc1ccc(NC(=O)c2oc3ccccc3c2NC(=O)c2cc3ccccc3o2)cc1	4%	x	x	x	x	x
NC(N)=N/N=C/c1ccc(Br)cc1	6%	x	-3	12%	-5	12µM*
COc1cccc(Nc2c(Nc3cccc(OC)c3)c(=O)c2=O)c1	2%	2%	-2	u	3	u

Source: PubChem (National Center for Advancing Translational Sciences (NCATS))
